# Laboratory results reported in PubChem BioAssay AID1159580 (chemical genetic matrix, 2015).
# Screen size: about 5,500 compounds; about 2,000 (36%) were called active. Another 18% or so got no clear call; they are omitted. This is one part of the list. A number with no mark means an inactive call. Cut-off read from the data, not from the text of the source: active = normalized growth mostly below about 0.91 (no sharp cut-off); inconclusive = no clear call, values can overlap the other calls; inactive = mostly above about 0.92.
# Assay: chemical genetic growth profiling, strain panel (AID 1159580);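 note: tested at 20 µM; growth read once vehicle control cultures reached saturation at 30 °C; 1 = growth at the plate median or of vehicle wells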
# Conditions: S. cerevisiae deletion strains, growth OD
structure (smiles),measurement,setting,value
COC1C(O)C(O[C@H]2CC[C@]3(C=O)C4C(CC[C@]3(O)C2)[C@@]2(O)CC[C@H](C3=CC(=O)OC3)[C@@]2(C)C[C@H]4OC(C)=O)OC(C)C1OC(C)=O (some centres undefined),normalized growth,"locus YAL021C, strain ccr4, stronger effect = lower value",0.977
same,normalized growth,"locus YAL026C, strain drs2, stronger effect = lower value",1.02
same,normalized growth,"locus YAL030W, strain snc1, stronger effect = lower value",0.977
same,normalized growth,"locus YBL061C, strain skt5, stronger effect = lower value",1.02
same,normalized growth,"locus YBR009C, strain hhf1, stronger effect = lower value",0.973
same,normalized growth,"locus YBR021W, strain FUR4, stronger effect = lower value",1.02
same,normalized growth,"locus YBR023C, strain chs3, stronger effect = lower value",1.01
same,normalized growth,"locus YBR171W, strain sec66, stronger effect = lower value",1.04
same,normalized growth,"locus YBR229C, strain ROT2, stronger effect = lower value",1.02
same,normalized growth,"locus YBR231C, strain swc5, stronger effect = lower value",1
same,normalized growth,"locus YBR279W, strain paf1, stronger effect = lower value",1.01
same,normalized growth,"locus YCL011C, strain gbp2, stronger effect = lower value",1
same,normalized growth,"locus YCL016C, strain dcc1, stronger effect = lower value",1
same,normalized growth,"locus YCL029C, strain bik1, stronger effect = lower value",1.05
same,normalized growth,"locus YCL069W, strain vba3, stronger effect = lower value",1.01
same,normalized growth,"locus YCR088W, strain abp1, stronger effect = lower value",1.02
same,normalized growth,"locus YDL005C, strain med2, stronger effect = lower value",1.01
same,normalized growth,"locus YDL035C, strain GPR1, stronger effect = lower value",1.03
same,normalized growth,"locus YDL040C, strain nat1, stronger effect = lower value",1.03
same,normalized growth,"locus YDL074C, strain BRE1, stronger effect = lower value",1.04
same,normalized growth,"locus YDL101C, strain DUN1, stronger effect = lower value",1.02
same,normalized growth,"locus YDL134C, strain PPH21, stronger effect = lower value",1.03
same,normalized growth,"locus YDL185W, strain tfp1, stronger effect = lower value",1.01
same,normalized growth,"locus YDL192W, strain arf1, stronger effect = lower value",1.03
same,normalized growth,"locus YDR001C, strain nth1, stronger effect = lower value",1.02
same,normalized growth,"locus YDR069C, strain doa4, stronger effect = lower value",0.951
same,normalized growth,"locus YDR101C, strain arx1, stronger effect = lower value",1.04
same,normalized growth,"locus YDR137W, strain rgp1, stronger effect = lower value",1.04
same,normalized growth,"locus YDR159W, strain sac3, stronger effect = lower value",0.966
same,normalized growth,"locus YDR162C, strain NBP2, stronger effect = lower value",1.06
same,normalized growth,"locus YDR195W, strain ref2",1.01
same,normalized growth,"locus YDR297W, strain sur2, stronger effect = lower value",0.956
same,normalized growth,"locus YDR318W, strain mcm21, stronger effect = lower value",1.03
same,normalized growth,"locus YDR334W, strain swr1, stronger effect = lower value",1.02
same,normalized growth,"locus YDR335W, strain msn5, stronger effect = lower value",0.982
same,normalized growth,"locus YDR388W, stronger effect = lower value",1.07
same,normalized growth,"locus YDR392W, strain spt3, stronger effect = lower value",1.04
same,normalized growth,"locus YDR502C, strain sam2, stronger effect = lower value",1.03
same,normalized growth,"locus YEL003W, strain gim4, stronger effect = lower value",1.02
same,normalized growth,"locus YEL037C, strain rad23, stronger effect = lower value",1.01
same,normalized growth,"locus YEL061C, strain CIN8 (second series), stronger effect = lower value",1.02
same,normalized growth,"locus YER015W, strain faa2, stronger effect = lower value",1
same,normalized growth,"locus YER016W, strain bim1, stronger effect = lower value",1.01
same,normalized growth,"locus YER110C, stronger effect = lower value",1.09
same,normalized growth,"locus YER111C, strain swi4, stronger effect = lower value",1.02
same,normalized growth,"locus YER155C, strain BEM2 (second series), stronger effect = lower value",1.04
same,normalized growth,"locus YER155C, strain BEM2, stronger effect = lower value",1.03
same,normalized growth,"locus YER167W, strain BCK2, stronger effect = lower value",1.03
same,normalized growth,"locus YFR010W, strain ubp6, stronger effect = lower value",1.04
same,normalized growth,"locus YGL078C, strain dbp3, stronger effect = lower value",1.03
same,normalized growth,"locus YGL167C, strain pmr1, stronger effect = lower value",1.02
same,normalized growth,"locus YGL173C, strain kem1, stronger effect = lower value",1.03
same,normalized growth,"locus YGL227W, strain vid30, stronger effect = lower value",1.02
same,normalized growth,"locus YGL240W, strain doc1, stronger effect = lower value",0.973
same,normalized growth,"locus YGL248W, strain PDE1, stronger effect = lower value",1.04
same,normalized growth,"locus YGL253W, strain hxk2, stronger effect = lower value",0.984
same,normalized growth,"locus YGR135W, strain pre9, stronger effect = lower value",1.03
same,normalized growth,"locus YGR252W, strain gcn5, stronger effect = lower value",1.22
same,normalized growth,"locus YHR013C, strain ard1, stronger effect = lower value",1.01
same,normalized growth,"locus YHR027C, strain rpn1, stronger effect = lower value",0.996
same,normalized growth,"locus YHR079C, strain IRE1 (second series), stronger effect = lower value",1.01
same,normalized growth,"locus YHR094C, strain hxt1, stronger effect = lower value",1.11 [resistant] (active)
same,normalized growth,"locus YHR129C, strain ARP1, stronger effect = lower value",1.03
same,normalized growth,"locus YHR142W, strain chs7, stronger effect = lower value",1.03
same,normalized growth,"locus YHR200W, strain rpn10, stronger effect = lower value",1.04
same,normalized growth,"locus YIL066C, strain RNR3, stronger effect = lower value",1.04
same,normalized growth,"locus YIL073C, strain SPO22, stronger effect = lower value",1.1
same,normalized growth,"locus YIL125W, strain kgd1, stronger effect = lower value",0.996
same,normalized growth,"locus YIR030C, strain dcg1, stronger effect = lower value",1.01
same,normalized growth,"locus YJL092W, strain hpr5, stronger effect = lower value",1.02
same,normalized growth,"locus YJL095W, strain BCK1 (second series), stronger effect = lower value",0.974
same,normalized growth,"locus YJL095W, strain BCK1, stronger effect = lower value",1.07
same,normalized growth,"locus YJL115W, strain asf1, stronger effect = lower value",1.01
same,normalized growth,"locus YJL129C, strain trk1, stronger effect = lower value",1.04
same,normalized growth,"locus YJL134W, strain LCB3, stronger effect = lower value",1.01
same,normalized growth,"locus YJL154C, strain vps35, stronger effect = lower value",1.01
same,normalized growth,"locus YJL164C, strain tpk1, stronger effect = lower value",1.02
same,normalized growth,"locus YJL166W, strain qcr8, stronger effect = lower value",0.991
same,normalized growth,"locus YJL168C, strain set2, stronger effect = lower value",1.03
same,normalized growth,"locus YJL187C, strain SWE1 (second series), stronger effect = lower value",1.03
same,normalized growth,"locus YJR043C, strain POL32, stronger effect = lower value",1.02
same,normalized growth,"locus YJR075W, strain HOC1, stronger effect = lower value",1.01
same,normalized growth,"locus YKL009W, strain mrt4, stronger effect = lower value",0.959
same,normalized growth,"locus YKL068W, stronger effect = lower value",1.1 [resistant] (active)
same,normalized growth,"locus YKL085W, strain MDH1 (second series), stronger effect = lower value",1.1 [resistant] (active)
same,normalized growth,"locus YKL085W, strain MDH1, stronger effect = lower value",1.1 [resistant] (active)
same,normalized growth,"locus YKL160W, strain elf1, stronger effect = lower value",1.02
same,normalized growth,"locus YKR001C, strain vps1, stronger effect = lower value",1.02
same,normalized growth,"locus YKR026C, strain gcn3, stronger effect = lower value",1.02
same,normalized growth,"locus YKR091W, strain srl3, stronger effect = lower value",1.02
same,normalized growth,"locus YLL001W, strain dnm1, stronger effect = lower value",1.02
same,normalized growth,"locus YLL026W, stronger effect = lower value",1
same,normalized growth,"locus YLL041C, strain sdh2, stronger effect = lower value",0.985
same,normalized growth,"locus YLR027C, strain aat2, stronger effect = lower value",0.979
same,normalized growth,"locus YLR039C, strain RIC1, stronger effect = lower value",1.1
same,normalized growth,"locus YLR058C, strain SHM2, stronger effect = lower value",1.02
same,normalized growth,"locus YLR102C, strain apc9, stronger effect = lower value",1.17 [resistant] (active)
same,normalized growth,"locus YLR221C, strain rsa3, stronger effect = lower value",0.988
same,normalized growth,"locus YLR258W, strain gsy2, stronger effect = lower value",0.973
same,normalized growth,"locus YLR262C, strain YPT6 (second series), stronger effect = lower value",1.05
same,normalized growth,"locus YLR268W, strain sec22, stronger effect = lower value",1.03
same,normalized growth,"locus YLR320W, strain mms22, stronger effect = lower value",1.02
same,normalized growth,"locus YLR342W, strain FKS1, stronger effect = lower value",1.01
same,normalized growth,"locus YLR357W, strain rsc2, stronger effect = lower value",1.03
same,normalized growth,"locus YLR370C, strain arc18, stronger effect = lower value",0.98
same,normalized growth,"locus YLR371W, strain rom2, stronger effect = lower value",1.16 [resistant] (active)
same,normalized growth,"locus YLR384C, strain iki3, stronger effect = lower value",0.987
same,normalized growth,"locus YLR418C, strain cdc73, stronger effect = lower value",1.02
same,normalized growth,"locus YML016C, strain PPZ1, stronger effect = lower value",1.02
same,normalized growth,"locus YML032C, strain rad52, stronger effect = lower value",1.03
same,normalized growth,"locus YML120C, strain ndi1, stronger effect = lower value",0.969
same,normalized growth,"locus YML124C, strain tub3, stronger effect = lower value",1.02
same,normalized growth,"locus YMR058W, strain fet3, stronger effect = lower value",1.02
same,normalized growth,"locus YMR078C, strain ctf18, stronger effect = lower value",1.07
same,normalized growth,"locus YMR125W, strain sto1, stronger effect = lower value",1.02
same,normalized growth,"locus YMR129W, stronger effect = lower value",0.978
same,normalized growth,"locus YMR205C, strain PFK2, stronger effect = lower value",0.986
same,normalized growth,"locus YMR223W, strain ubp8, stronger effect = lower value",1.01
same,normalized growth,"locus YMR231W, strain pep5, stronger effect = lower value",1.02
same,normalized growth,"locus YMR263W, strain SAP30, stronger effect = lower value",1.04
same,normalized growth,"locus YMR307W, strain GAS1, stronger effect = lower value",1.07
same,normalized growth,"locus YNL067W, strain RPL9B, stronger effect = lower value",1.02
same,normalized growth,"locus YNL071W, strain lat1, stronger effect = lower value",1.03
same,normalized growth,"locus YNL209W, strain ssb2, stronger effect = lower value",0.994
same,normalized growth,"locus YNL233W, strain BNI4, stronger effect = lower value",1.04
same,normalized growth,"locus YNL248C, strain rpa49, stronger effect = lower value",1.01
same,normalized growth,"locus YNL250W, strain rad50, stronger effect = lower value",1.04
same,normalized growth,"locus YNL271C, strain bni1, stronger effect = lower value",1.02
same,normalized growth,"locus YNL298W, strain CLA4, stronger effect = lower value",1.07
same,normalized growth,"locus YNL307C, strain MCK1, stronger effect = lower value",1.12 [resistant] (active)
same,normalized growth,"locus YNL322C, strain KRE1 (second series), stronger effect = lower value",1.02
same,normalized growth,"locus YNR049C, strain mso1, stronger effect = lower value",0.972
same,normalized growth,"locus YNR052C, strain pop2, stronger effect = lower value",1.13 [resistant] (active)
same,normalized growth,"locus YOL012C, strain htz1",1.05
same,normalized growth,"locus YOL147C, strain pex11, stronger effect = lower value",1.02
same,normalized growth,"locus YOR001W, strain rrp6, stronger effect = lower value",0.97
same,normalized growth,"locus YOR061W, strain CKA2, stronger effect = lower value",1.04
same,normalized growth,"locus YOR069W, strain VPS5, stronger effect = lower value",1.02
same,normalized growth,"locus YOR070C, strain gyp1, stronger effect = lower value",0.989
same,normalized growth,"locus YOR080W, strain dia2, stronger effect = lower value",1.01
same,normalized growth,"locus YOR083W, strain WHI5, stronger effect = lower value",1.03
same,normalized growth,"locus YOR106W, strain vam3, stronger effect = lower value",1.01
same,normalized growth,"locus YOR136W, strain idh2, stronger effect = lower value",1.03
same,normalized growth,"locus YOR144C, strain elg1, stronger effect = lower value",1.03
same,normalized growth,"locus YOR184W, strain ser1, stronger effect = lower value",1.05
same,normalized growth,"locus YOR265W, strain rbl2, stronger effect = lower value",0.993
same,normalized growth,"locus YOR270C, strain vph1, stronger effect = lower value",1.04
same,normalized growth,"locus YOR290C, strain snf2, stronger effect = lower value",1.03
same,normalized growth,"locus YOR316C, strain cot1, stronger effect = lower value",1.08
same,normalized growth,"locus YPL051W, strain arl3, stronger effect = lower value",1.02
same,normalized growth,"locus YPL078C, strain atp4, stronger effect = lower value",1.01
same,normalized growth,"locus YPL106C, strain sse1, stronger effect = lower value",1.05
same,normalized growth,"locus YPL240C, strain hsp82, stronger effect = lower value",1.01
same,normalized growth,"locus YPL241C, strain CIN2, stronger effect = lower value",1.01
same,normalized growth,"locus YPR119W, strain clb2, stronger effect = lower value",1.11 [resistant] (active)
same,normalized growth,"locus YPR141C, strain kar3, stronger effect = lower value",0.98
same,normalized growth,"locus YPR163C, strain tif3, stronger effect = lower value",1.03
same,normalized growth,"locus YPR167C, strain met16, stronger effect = lower value",1.02
same,normalized growth,"strain wtn01, stronger effect = lower value",1.02
